HCMV inh: blocks human cytomegalovirus replication; AID 1259415; 410,000 compounds, 4.5% hits; activity change, negative = inhibition, % at 57.5 µM; HFF cells, HCMV-luciferase reporter, 72 h; hits give low values; in the data active = activity change below about -60%; inconclusive = no clear call, values can overlap the other calls; inactive = above about -39%
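HFF cells seeded 16 h at 37C, treated with compounds, infected with luciferase-reporter HCMV at MOI 1 PFU/cell; luciferase read at 72 h post infection, normalized to buffer-only and Salinomycin controls.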
HCV inhibitor: HCV inhibition | Huh7.5.1 HCVcc-Cre infection, luciferase reporter, 44 h | Potency, µM (highest dose often 41.8 µM), for the others: at the top dose activity change, negative = inhibition, usual class: inhibitors | 340,000 compounds, 3.4% hits | AID 651820; active = well fitted inhibition curve with a large enough effect; inconclusive = small, poorly fitted or top-dose-only effect, or another doubt; inactive = no such curve, though single readings can be large or run the other way; note: potency is the fitted concentration of half-maximal effect
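Whole-lifecycle infectious HCVcc-Cre system; cells 1,000/well, compound then virus (~0.5 moi) added 4 h after plating, 44 h culture. Luciferase read 15 sec following 15 min substrate incubation, room temp.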
VACV Venus inh: inhibitors of vaccinia virus (Venus reporter). Vaccinia virus Venus reporter expression, fluorescence. Potency, µM (titrated, usually from 36.5 µM), without a hit: top-dose activity change, negative = inhibition, most hits filed as inhibitors. 330,000 compounds, 0.46% hits; calls by dose curve; tested in A549 cells; note: potency is the fitted concentration of half-maximal effect; nearly all actives have a fitted effect of over 30% in size
FMDV inh: blocks foot and mouth disease virus; FMDV antiviral cell-based qHTS; Potency, µM (highest dose often 57.9 µM), without a hit: at the highest dose activity change, negative = inhibition, actives largely listed as inhibitors; 410,000 compounds, 1.2% hits; AID 1159524; calls by dose curve; tested in HEK293T cells; note: read-out not given here; potency is the fitted concentration of half-maximal effect; nearly all actives have a fitted effect of over 45% in size
Vaccinia mCherry: inhibitors of vaccinia virus infection (mCherry reporter signal) | Vaccinia virus mCherry reporter infection, fluorescence | Potency, µM (series often up to 36.5 µM), for the others: top-dose activity change, negative = inhibition, most hits filed as inhibitors | 310,000 compounds, 0.63% hits; calls by dose curve; tested in A549 cells; note: potency is the fitted concentration of half-maximal effect; nearly all actives have a fitted effect of over 35% in size
* hit, by the source's call; [ ] = remark or other dose. Compounds with a hit are over-represented: about 7.3% of the library has one in this group of screens. % is set by controls: 0 for no effect and ±100 for the full control effect.

Screening COc1cccc(N(C(=O)c2cnccn2)C(C(=O)NC2CCCCC2)c2ccc(Cl)cc2)c1 (stereo unspecified) returned HCMV inh -20, HCV inhibitor 6%, VACV Venus inh -26%, FMDV inh 8% and Vaccinia mCherry -24%.
For CCCCN(C)C(=O)c1sc(=O)n(Cc2c(C)cccc2C)c1C the results were HCMV inh -61*, VACV Venus inh 0%, FMDV inh -8% and Vaccinia mCherry inactive.
Screening CCOc1ccccc1-n1c(SCC(=O)Nc2ccccc2C(=O)O)nc2ccccc2c1=O returned HCMV inh -81*, HCV inhibitor 23%, VACV Venus inh -8%, FMDV inh inconclusive and Vaccinia mCherry -13%.
`COc1cccc(/C=N/Nc2cc(-n3nc(C)cc3-c3ccccc3)ncn2)c1O` gave HCMV inh -96*, HCV inhibitor 5.6µM*, VACV Venus inh inconclusive, FMDV inh inconclusive and Vaccinia mCherry 13µM*.
Screening O=C(O)c1ccc(Cn2cc(/C=C\[N+](=O)[O-])c3ccccc32)o1 returned HCMV inh 26, HCV inhibitor -7% and FMDV inh -12%.
`CCN1C(=O)[C@H]2[C@H]3CN=C(SCc4ccc(Cl)cc4)N3[C@@](Cc3ccccc3)(C(=O)OC)[C@H]2C1=O` gave HCMV inh 7, HCV inhibitor inconclusive, VACV Venus inh -27%, FMDV inh inconclusive and Vaccinia mCherry -18%.
Screening Cc1ccccc1Cn1nnc2c1C(=O)c1ccccc1C2=O returned HCMV inh 80, HCV inhibitor inconclusive, VACV Venus inh 4%, FMDV inh -2% and Vaccinia mCherry -12%.
`CCCOc1ccc(C(F)(F)F)cc1NC(=O)c1cc(C)on1` gave HCMV inh 1, HCV inhibitor -10% and FMDV inh -15%.
`O=C(N[C@@H]1CC[C@@H](CCn2cc(-c3ccccc3)nn2)O[C@@H]1CO)c1cnccn1` gave HCMV inh -70*, VACV Venus inh -5%, FMDV inh -14% and Vaccinia mCherry 3%.
Cc1c(C(=O)Nc2cccc(F)c2)cnn1-c1ccccc1 was read as HCMV inh 44, HCV inhibitor 11µM*, VACV Venus inh -20%, FMDV inh -10% and Vaccinia mCherry -5%.
For FC(F)(F)c1nnc2c(Sc3ccc(Cl)cc3)nc3ccccc3n12 the results were HCMV inh -103*, HCV inhibitor inconclusive and FMDV inh inconclusive.
For Cc1coc2c1C(=O)C(=O)c1c-2ccc2c(C)cccc12 the results were HCV inhibitor 3%, VACV Venus inh 7.1µM*, FMDV inh inconclusive and Vaccinia mCherry inconclusive.
O=C(Nc1nc2c(F)cc(F)cc2s1)c1ccc(S(=O)(=O)N2CCc3ccccc32)cc1 was read as HCMV inh -99*, VACV Venus inh inconclusive, FMDV inh -27% and Vaccinia mCherry inconclusive.
For Nc1c(C(=O)Nc2ccc(Cl)c(C(F)(F)F)c2)sc2nc(-c3ccncc3)ccc12 the results were HCMV inh -20, VACV Venus inh -15%, FMDV inh inconclusive and Vaccinia mCherry -20%.
`O=C(NCc1nc(-c2ccc(C(F)(F)F)cc2)no1)Nc1cc(Cl)cc(Cl)c1` gave HCMV inh -96*, HCV inhibitor 5% and FMDV inh inconclusive.
Screening COc1cc(NC(=O)c2ccc3oc(=O)c(S(=O)(=O)c4ccccc4)cc3c2)cc(OC)c1 returned HCMV inh -9, VACV Venus inh 4%, FMDV inh inconclusive and Vaccinia mCherry -16%.
For Nc1ccc(O)c2c1C(=O)c1ccccc1C2=O the results were HCMV inh -34, HCV inhibitor 5µM*, VACV Venus inh 192%, FMDV inh -24% and Vaccinia mCherry 210%.
Screening O=C(CCc1nc(-c2ccc(F)cc2)no1)Nc1cccc(C(=O)NC2CC2)c1 returned HCMV inh 34, HCV inhibitor 14µM* and FMDV inh 40µM*.
For COc1cccc(Cl)c1NC(=O)N1CCN(c2ccnc3cc(Cl)ccc23)CC1 the results were HCMV inh inconclusive, HCV inhibitor inconclusive and FMDV inh -24%.
For O=C(NN=Cc1ccco1)C(=O)Nc1cccc(C(F)(F)F)c1 the results were HCMV inh -6.
